Compounds with a hit are over-represented: about 4% of the library has one in this group of screens.
MITF TRPM1 inh – inhibitors of MITF-driven TRPM1 promoter in melanoma cells; SK-MEL-5 TRPM1 promoter luciferase, 24 h; inhibition, % at 12.5 µM; 0.83% of 330,000 active; AID 488899;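 active means mean inhibition across replicates of 60% or more, whatever share of single replicates reaches that level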
EWS-Fli inh – inhibitors of EWS/Fli oncoprotein transcriptional activity; AID 651661; 0.67% of 350,000 active; inhibition, % at 12.6 µM; A673 NR0B1-luciferase reporter, viability-normalised;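 active means mean inhibition of at least 50% after viability correction, with every replicate also passing that limit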;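 further: firefly luciferase signal divided by Alamar Blue viability fluorescence both relative to DMSO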
PAX8 reporter – lowers PAX8-driven luciferase in RMG-I cells; 1.2% of 360,000 active; inhibition, % at 12.6 µM; RMG-I TPO-luciferase reporter, SteadyGlo, 24 h;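 active means mean replicate inhibition at least 60% with every replicate also reaching 60%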;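 further: luciferase light reporting Pax8 driven TPO promoter activity; plate controls were median of neutral control wells for no effect and mitoxantrone controls for full effect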
MITF act – increases MITF-driven TRPM1 promoter luciferase signal | SK-MEL-5 TRPM1-promoter luciferase, 24 h; % of positive control, neutral wells = 0 | activation, % at 12.5 µM | 0.75% of 300,000 active | AID 588334;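 active means mean activation of at least 80% with every replicate also reaching 80%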;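 further: 0% = neutral control wells and 100% = parthenolide positive control wells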
Wnt act – activators of Wnt/beta-catenin signaling; Wnt/beta-catenin reporter cell assay, activator, plate reader; activation, % at 9.35 µM; 1.2% of 300,000 active; AID 743398; in the data active means activation above about 30%, passing the limit was not always enough;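 further: 0% = neutral control wells and 100% = positive control wells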
esBAF inh – blocks esBAF chromatin remodeling in mouse ES cells. Bmi1-luciferase knock-in reporter, 24 h; 100% = twice the neutral-well signal. reporter increase, % at 12.5 µM. 2% of 350,000 active. AID 602393; in the data active means activation above about 40%;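 further: 0% = median of the plate's neutral control wells and 100% = double that signal; a rise in the Bmi1 reporter signal indicates esBAF inhibition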
* = called active by the depositor; u = inconclusive; x = no result given.

SMILES	MITF TRPM1 inh	EWS-Fli inh	PAX8 reporter	MITF act	Wnt act	esBAF inh
COc1ccc(NC(=O)C/C(C)=N/NC(=O)c2cccs2)c([N+](=O)[O-])c1	0	-22	-52	-4	2	2
O=C(NC(=S)Nc1ccc2c(c1)OCO2)c1ccccc1	-70	x	x	74	x	33
O=C(Nc1ccc(Cl)c(Cl)c1)c1ccc(Cl)c(Cl)c1	-51	-64	-90	53	20	u
CO[C@@H]1CN(C)C(=O)c2ccc(NC(=O)C3CC3)cc2OC[C@H](C)N(C(=O)c2ccccc2)C[C@H]1C	x	5	1	x	x	-1
O=c1oc(-c2cc3ccccc3o2)nc2sc3c(c12)CCCC3	-101	-176	x	101*	15	53*
Cc1ccc(S(=O)(=O)N(C)C[C@@H]2OCCCC[C@H](C)Oc3ccc(NS(=O)(=O)c4ccc(F)cc4)cc3C(=O)N([C@H](C)CO)C[C@H]2C)cc1	x	2	87*	x	x	-2
Nc1nc(N)nc(-c2ccc(Cl)c(Cl)c2)n1	-78	-129	-403	71	38*	32
O=C(O)c1ccc(N/N=C/c2ccc(-c3ccccc3)cc2)cc1	-85	-49	-59	92*	1	x
O=C(c1ccncc1)N1C[C@H]2[C@@H](c3ccccc31)[C@@H](CO)N2C(=O)Nc1ccc(F)cc1	x	11	-1	x	x	6
CC(C)(CNC(=O)c1ccc(-c2ccccc2Cl)o1)N1CCOCC1	-72	-70	-144	70	9	71*
COC(=O)c1cccc(CN2C(=O)C(C)Sc3ccc(C)cc32)c1 (stereo not drawn)	x	-24	-48	x	0	17
CC(=NNC(=S)Nc1cccc(C)c1)c1ccccn1	72*	22	78*	-71	-2	x
Nc1ccc(O)c2c1C(=O)c1ccccc1C2=O	11	-66	x	-10	-1	2
COc1ccc(NC(=O)Nc2ccc3c(c2)C(=O)N([C@@H](C)CO)C[C@@H](C)[C@H](CN(C)Cc2ccc(C(F)(F)F)cc2)OCCCC[C@H](C)O3)cc1	x	8	49	x	x	6
COc1ccccc1-c1ccc2n(c1=O)C[C@@H]1[C@@H](CO)[C@H](C(=O)NC3CCC3)N(C(=O)C3CCC3)[C@H]21	x	-1	x	x	x	3
CC(C)NC(=O)N(C)C[C@@H]1OCCCC[C@H](C)Oc2ccc(NC(=O)c3ccccc3)cc2C(=O)N([C@H](C)CO)C[C@H]1C	x	x	-6	x	x	x
COC(=O)c1ccc(N2OC3(C)C=CC2CC3)cc1 (stereo not drawn)	-55	-38	-56	58	13	63*
Cc1noc(C)c1NC(=O)Nc1ccc2c(c1)C(=O)N([C@@H](C)CO)C[C@H](C)[C@H](CN(C)CC1CCCCC1)OCCCC[C@H](C)O2	x	16	x	x	x	2
Cc1cc(C)n(CCC(=O)N/N=C/c2ccc(Br)c([N+](=O)[O-])c2)n1	11	8	25	-6	36*	3
O=C(C[C@@H]1C=C[C@H](NC(=O)CN2CCOCC2)[C@@H](CO)O1)NC1CCCCC1	x	-8	2	x	x	-4
COc1ccccc1NC(=O)N1CC(=O)N2[C@H](CO)[C@@H](c3ccc(-c4cccc(C)c4)cc3)[C@@H]2C1	x	3	x	x	x	x
CCCNC(=O)[C@@H]1[C@@H](CO)[C@@H]2Cn3c(ccc(C4=CCCC4)c3=O)[C@H]1N2CCC(F)(F)F	x	-8	-21	x	x	-5
COc1ccc(/C=C2\CN(Cc3ccccc3)C/C(=C\c3ccc(OC)c(O)c3)C2=O)cc1O	98*	62*	90*	-97	-14	-85
O=C(N/N=C/c1cc([N+](=O)[O-])ccc1Cl)c1cnccn1	22	57*	12	-21	1	-3
Cc1cc[n+](C(C)C(=O)c2ccc(-c3ccccc3)cc2)cc1 (stereo not drawn)	u	15	69*	-59	-1	x
Cc1c(C)c2ccc(OCC(=O)Nc3nccs3)cc2oc1=O	14	x	-97	-11	22	-45

Screens: PubChem BioAssay, Broad Institute
